# AmpC no deterg: qHTS Inhibitors of AmpC Beta-Lactamase (assay without detergent) | 330,000 compounds, 0.52% hits | Potency, µM (highest dose often 57.1 µM), inactives show at the highest dose activity change, negative = inhibition, usual class: inhibitors | P00811 | AmpC nitrocefin hydrolysis, absorbance 480 nm, 0.0001% Triton;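 note: plate controls were no compound for no effect and no enzyme for full effect; nearly all actives have a fitted effect of over 20% in size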
# Target sequence (P00811 whole entry, looked up): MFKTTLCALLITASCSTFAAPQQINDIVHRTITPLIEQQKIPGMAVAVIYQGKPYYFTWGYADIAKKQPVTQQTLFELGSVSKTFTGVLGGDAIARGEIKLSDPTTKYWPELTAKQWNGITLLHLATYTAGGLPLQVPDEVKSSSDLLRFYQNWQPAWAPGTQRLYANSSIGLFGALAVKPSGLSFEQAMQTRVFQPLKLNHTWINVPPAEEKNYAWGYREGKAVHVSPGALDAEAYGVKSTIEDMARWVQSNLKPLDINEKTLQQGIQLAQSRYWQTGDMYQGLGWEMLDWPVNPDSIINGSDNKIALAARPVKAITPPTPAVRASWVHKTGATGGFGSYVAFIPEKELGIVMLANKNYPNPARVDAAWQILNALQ
#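 AmpC (5.3 nM in the dispensed reagent) in 20 mM phosphate pH 7.0 with 0.01% (detergent screen) or 0.0001% Triton X-100 was preincubated with compounds for 15 min at room temperature. Nitrocefin was then added from an 800 uM solution, and hydrolysis was followed at 480 nm.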
# HCV inh: qHTS Assay for Inhibitors of Hepatitis C Virus (HCV) | Huh7.5.1 HCVcc-Cre infection, luciferase reporter, 44 h | Potency, µM (series often up to 41.8 µM), for the others: at the top dose activity change, negative = inhibition, actives largely listed as inhibitors | 340,000 compounds, 3.4% hits
#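 Compounds are dispensed onto cells plated 4 h earlier at 1,000 per well, with HCVcc-Cre virus (about 0.5 moi) added next. Following 44 h of culture, luminescent signal is measured for 15 sec after 15 min with substrate at room temperature.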
# Pf growth 96h: Primary qHTS for delayed death inhibitors of the malarial parasite plastid, 96 hour incubation; P. falciparum luciferase reporter growth, 96 h; Potency, µM (series often up to 28.7 µM), inactives show at the highest dose activity change, negative = inhibition, hits mostly inhibitors; 320,000 compounds, 6.9% hits; AID 504834, 2011
#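 Cell-based qHTS: luciferase-tagged P. falciparum in erythrocytes (2% hematocrit, 0.05% parasitemia final) incubated with compounds for 96 hours, 37 C, 5% CO2; luciferase detection reagent then added and luminescence measured.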
# AmpC inh detg: qHTS Inhibitors of AmpC Beta-Lactamase (assay with detergent) | AmpC hydrolysis of nitrocefin, absorbance 480 nm, 0.01% Triton | Potency, µM (top dose mostly 114 µM), inactives show top-dose activity change, negative = inhibition, actives largely listed as inhibitors | 370,000 compounds, 0.041% hits;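 note: 0% = no-compound wells and -100% = no-enzyme wells; nearly all actives have a fitted effect of over 25% in size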
#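 AmpC (5.3 nM in the dispensed reagent) in 20 mM phosphate pH 7.0 with 0.01% (detergent screen) or 0.0001% Triton X-100 was preincubated with compounds for 15 min at room temperature. Nitrocefin was then added from an 800 uM solution, and hydrolysis was followed at 480 nm.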
# Pf growth 48h: Primary qHTS for delayed death inhibitors of the malarial parasite plastid, 48 hour incubation; Potency, µM (series often up to 28.7 µM), inactives show at the highest dose activity change, negative = inhibition, hits mostly inhibitors; P. falciparum luciferase growth in erythrocytes, 48 h; 310,000 compounds, 5.9% hits
#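 First compound was added to culture medium, then infected red cells at 0.1% parasitemia and 2% hematocrit (final). After incubation at 37 C under 5% CO2, luciferase detection reagent was dispensed and light output recorded.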
# AMA1-RON2 inh: qHTS for Inhibitors of AMA1-RON; Towards Development of Antimalarial Drug Lead: Primary Screen; Plasmodium falciparum AMA1 (3D7) - RON2 peptide interaction; AlphaScreen AMA1-biotinylated RON2 peptide binding; Potency, µM (titrated, usually from 58.2 µM), without a hit: top-dose activity change, negative = inhibition, hits mostly inhibitors; 360,000 compounds, 0.2% hits;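 note: 0% = vehicle wells and -100% = peptide control; nearly all actives have a fitted effect of over 45% in size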
#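 AMA1 (3D7) with his tag at 25 nM final met compounds first, then biotinylated RON2 peptide at 25 nM; detection used donor plus acceptor beads, 10 µg/mL apiece, read by AlphaScreen after 30 min at room temperature.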
# * = called active by the depositor; ? = inconclusive; nt = no result given; [ ] = another dose, or the depositor's remark. Hits are enriched below; roughly 11% of the tested compounds scored in any of these assays. Calls come from the whole dose curve; as a rule, active = well fitted curve in the direction sought with a large enough effect; inconclusive = small, poorly fitted or top-dose-only effect, or another doubt; inactive = no such curve, though single readings can be large; an effect the other way counts as inactive or inconclusive. Unless noted, % is set by controls: 0 for no effect and ±100 for the full control effect; potency is the fitted concentration of half-maximal effect.
SMILES,AmpC no deterg,HCV inh,Pf growth 96h,AmpC inh detg,Pf growth 48h,AMA1-RON2 inh
O=C(CCc1ccccc1)Nc1ccccc1C(=O)NCc1ccco1,-35%,-14%,13µM*,0%,?,-14%
O=C(CN1CCN(CC(=O)Nc2ccccc2Cc2ccccc2)CC1)Nc1ccccc1Cl,-11%,?,13µM*,-4%,?,-7%
Cc1ccc2occ(-c3cc(-c4ccc(Cl)cc4)nc4c3COc3ccccc3-4)c(=O)c2c1,nt,nt,nt,4%,nt,nt
S=C(NCCN1CCOCC1)N/N=C/c1c2ccccc2cc2ccccc12,-2%,-14%,nt,2%,-16%,61%
COc1cccc(C(=O)Nc2cccc(OCc3cc(=O)n4cccc(C)c4n3)c2)c1,nt,nt,nt,7%,nt,nt
CCN(CC)C(=O)CSc1nnc2ccc3ccccc3n12,nt,nt,nt,0%,nt,nt
CCCS(=O)(=O)N1CC(=O)N(c2ccc(C)cc2C)C(C)(C(=O)NC2CCCCCC2)C1 (stereo unspecified),nt,nt,nt,-1%,nt,nt
Cc1[nH]n(-c2ccccc2)c(=O)c1/C=N/NC(=O)c1ccccc1F,-16%,?,2.3µM*,-10%,nt,88%
Cc1cc2ccccn2c1C(=O)c1ccc(C#N)cc1,-26%,-21%,-16%,0%,-13%,-21%
CC(=O)N/N=C/c1c(C)[nH]n(-c2ccccc2)c1=O,-25%,6%,44%,5%,?,65%
CCc1ccc2c(c1)c(=O)c(S(=O)(=O)c1ccc(F)cc1)cn2CC(=O)Nc1ccc(C)cc1C,nt,nt,nt,2%,nt,nt
COC(=O)CC1(C(=O)OC)Oc2ccc(Br)cc2C(=O)N1c1cc(Cl)cc(Cl)c1 (stereo unspecified),-6%,?,9.3µM*,-5%,5.2µM*,-4%
CCn1c(/C=C2/C(=O)N(C)c3ccccc32)nc2ccccc2c1=O,-9%,-30%,-17%,8%,?,-11%
C/C(=N\NC(=O)c1cc(C2CC2)nc2ccccc12)c1ccc(C)s1,-32%,-6%,?,-11%,nt,82%
COc1ccccc1[C@@]1(C)ON(c2ccccc2C(F)(F)F)C1=O,-10%,3.2µM*,1µM*,0%,1.5µM*,11%
COc1ccc(NC(=O)CSc2nc(-c3cc(OC)c(OC)c(OC)c3)[nH]c2-c2ccc(F)cc2)cc1,nt,nt,nt,1%,nt,nt
Cc1ccc(C)c(N2CCN(S(=O)(=O)c3ccc(C(=O)N(C)C)s3)CC2)c1,nt,nt,nt,11%,nt,nt
CCN(C(=O)CSc1nnc(Cn2nnc3ccccc32)o1)c1nc(-c2ccccc2)cs1,-9%,?,44%,?,nt,-26%
CCOC(=O)C1CCN(C(=O)c2cnn(-c3ccc(F)cc3)c2-n2cccc2)CC1,nt,nt,nt,-7%,nt,nt
CC(=O)c1ccc(NC(=O)c2sc(-n3nc(C)c(Cc4ccccc4)c3C)nc2C)cc1,nt,nt,nt,9%,nt,nt
O=C(Nc1ccccc1C(=O)NCc1cccnc1)c1ccco1,1%,?,-7%,-18%,nt,-22%
Oc1c(CNc2ccccc2)cc(COCc2ccccc2)c2cccnc12,-32%,nt,3.3µM*,?,1.2µM*,nt
CC(C)SC1=NC(C)(C)C=C(/C=C/c2c(Cl)cccc2Cl)N1,-22%,-26%,3.3µM*,2%,nt,-2%
O=C(Nc1ccc(Oc2ccc(NC(=O)Nc3ccccc3Cl)cc2)cc1)Nc1ccccc1Cl,75%,?,1.5µM*,-11%,1.9µM*,-10%
O=C(CSc1nc2c([nH]c3ccccc32)c(=O)n1-c1ccc(Cl)cc1)NCc1ccccc1,nt,nt,nt,4%,nt,nt
SMILES,AmpC no deterg,HCV inh,Pf growth 96h,AmpC inh detg,Pf growth 48h,AMA1-RON2 inh
O=S(=O)(c1ccccc1)N1CCN(C2CCN(Cc3ccccc3)CC2)CC1,-15%,?,0%,-17%,0.1µM*,29%
COc1ccc(Nc2nc(-c3c(C)nc4ncccn34)cs2)cc1,58%,11µM*,?,0%,?,-12%
O=C(c1ccc(Cl)cc1)C1CCN(C(=O)c2ccc(F)cc2)CC1,50%,-24%,13µM*,?,-10%,-5%
CCCCn1c(SCC(=O)N(CC)C2CCS(=O)(=O)C2)nc2cc(S(N)(=O)=O)ccc21 (stereo unspecified),-3%,15%,-8%,-3%,-16%,-16%
CN(C)S(=O)(=O)c1cccc(N=C2NN=C(c3ccccc3)CS2)c1,-38%,35µM*,2.3µM*,?,13µM*,19%
CCCCn1c(C)c(C(=O)OCC)c2c(CN3CCCC3)c(O)ccc21,69%,?,4.7µM*,-13%,nt,5%
Cc1ccc(C(=O)CSc2nc(-c3ccccc3)nc3c2CCCC3)cc1C,nt,nt,nt,-4%,nt,nt
NC(=O)C(c1ccc(Br)cc1)c1ccc(C(=O)c2ccccc2)cc1 (stereo unspecified),-14%,10µM*,5%,0%,-1%,-7%
CCC(Sc1nnc(C)n2c1cc1sccc12)C(=O)Nc1ccccc1F (stereo unspecified),nt,nt,nt,22%,nt,nt
O=C(c1cccc(F)c1)N1CCN(Cc2ccco2)CC1,-1%,16%,6.6µM*,-1%,8%,-2%
CCN(CC)S(=O)(=O)c1ccc(N/N=C/c2ccccc2OCC(=O)O)c([N+](=O)[O-])c1,-15%,-2%,1.7µM*,-1%,10µM*,-7%
Oc1cccc[c]1[Hg][Cl],nt,nt,1.1µM*,nt,1.1µM*,nt
CN(C)c1cc(N/N=C/c2ccc(Cl)cc2)nc(N(C)C)n1,-2%,7.1µM*,-17%,5%,?,-7%
Cc1ccccc1Cn1cc(NC(=O)c2cc3nc(-c4ccco4)cc(C(F)(F)F)n3n2)cn1,22%,10µM*,50%,2%,?,6%
Cc1ccc2nc3ccc(N4CCCC4)nn3c(=O)c2c1,-2%,12%,4.7µM*,3%,171%,1%
CCOC(=O)N1CCN(Cc2cc(Cl)c3cccnc3c2O)CC1,109%,4µM*,23%,-2%,2.6µM*,-84%

# High-throughput results (PubChem BioAssay)
